# The list is not random: actives were taken first. Their share in the collection is about 10%.
# Pf growth 96h – P. falciparum growth inhibition at 96 hour, primary screen for plastid delayed-death inhibitors | P. falciparum luciferase reporter growth, 96 h | actives 6.9% (n = 320,000) | AID 504834 | Potency, µM (doses to about 28.7 µM), for the others: top-dose activity change, negative = inhibition, actives largely listed as inhibitors; also: % is scaled to controls: 0 for no effect and ±100 for the full control effect
#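 P. falciparum expressing integrated firefly luciferase grown in erythrocytes (2% hematocrit, 0.05% parasitemia final) with compounds for 96 hours at 37 C, 5% CO2. Growth inhibition read as loss of luminescence after adding luciferase detection reagent.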
# NS1 function inh – inhibitors of influenza NS1 protein function; Potency, µM (top dose mostly 46.1 µM), for inactives: at the top dose activity, positive = more growth; actives 0.4% (n = 270,000); calls by dose curve; also: actives are rising curves; nearly all actives have a fitted effect of over 50% in size
#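 Growth recovery, yeast-based: influenza A NS1 expressed in S. cerevisiae causes slow growth, and suppressors are detected by OD600. The parent strain without NS1 is used as positive control.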
# Pf growth 48h – P. falciparum growth inhibition at 48 hours (one generation). P. falciparum luciferase growth in erythrocytes, 48 h. Potency, µM (top dose mostly 28.7 µM), inactives show at the highest dose activity change, negative = inhibition, hits mostly inhibitors. actives 5.9% (n = 310,000); also: % is scaled to controls: 0 for no effect and ±100 for the full control effect
#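 Read-out is firefly luciferase luminescence from an integrated reporter in P. falciparum, so falling signal marks reduced parasite growth. Infected erythrocytes were at 2% hematocrit and 0.1% parasitemia (final) in Albumax-supplemented RPMI 1640.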
# SARS PLP yeast – SARS-CoV PLP inhibition in yeast. S. cerevisiae expressing SARS-CoV PLpro, growth rescue. Potency, µM (titrated, usually from 32.9 µM), for the others: at the highest dose activity, positive = growth rescue, most hits filed as activators. actives 0.19% (n = 330,000). AID 485353; calls by dose curve; also: 0% is about no effect; nearly all actives have a fitted effect of over 55% in size
# Numbers without * were called inactive; ? = inconclusive; nt = no result shown; [ ] = dose if it differs, or a comment. Unless noted, calls follow the shape of the dose curve; as a rule, active = well fitted inhibition curve with a large enough effect; inconclusive = small, poorly fitted or top-dose-only effect, or another doubt; inactive = no such curve, though single readings can be large or run the other way. Potency is read from the fitted curve at half-maximal effect.
SMILES,Pf growth 96h,NS1 function inh,Pf growth 48h,SARS PLP yeast
Cc1ccc(S(=O)(=O)Nc2ccccc2CNc2ccccn2)cc1,6.6µM*,-8%,13µM*,-19%
CC(C)[C@H](NC(=O)c1ccc(Br)cc1)C(=O)NC1CCCCC1,-8%,nt,?,3%
CCc1nnc(NC(=O)CSc2ncc(-c3ccccc3)[nH]2)s1,nt,14%,24%,-7%
CCOC(=O)c1cn(CC(=O)Nc2ccccc2C(=O)OCC)nn1,-9%,-10%,0%,-4%
O=C(Cn1c(=O)n(Cc2ccc(F)cc2)c(=O)c2ccccc21)NCC1CCCO1 (stereo not drawn),2%,1%,-7%,1%
CCOc1ccc(CCNC(=O)Cn2c(=O)oc3ccccc32)cc1OCC,nt,6%,8.3µM*,6%
CN(CCOc1ccc(Cl)cc1)C(=O)C1CCN(C(=O)c2ccc(Cl)cc2)CC1,?,-20%,?,-8%
Cc1cccc(C(=O)N2CCC(=O)N(C(COCc3cccc(C(F)(F)F)c3)Cc3ccccc3)CC2)c1 (stereo not drawn),9.3µM*,-1%,?,-6%
COc1cc2sc(-c3ccccc3OC)c(-c3ccc(O)cc3)c2cc1OC,nt,nt,nt,-10%
CC(C#Cc1ccc2c(c1)COc1c3ccccc3nn1-2)OC(C)(C)C (stereo not drawn),128%,nt,45%,3%
O=C(/C=C/c1ccc(Cl)c([N+](=O)[O-])c1)Nc1ccc(NC(=O)c2ccco2)cc1,-8%,2%,5%,14%
CCN(CC)CCCNC(=O)c1nn(-c2ccccc2OC)c(=O)c2ccccc12,30%,-6%,4%,1%
COc1ccc(C(=O)N2CCC(=O)N(C(CO)Cc3ccccc3)CC2)cc1 (stereo not drawn),-1%,23%,30%,21%
O=C(c1ccc(S(=O)(=O)N2CCCC2)cc1)N1CCN(c2cccc(Cl)c2)CC1,?,11%,?,21%
Clc1cccc(-c2nn3c(-c4ccncc4)nnc3s2)c1,13µM*,3%,20%,-2%
CC[C@@H]1CC(=O)N(SC[C@H](N)C(=O)O)C1=O,nt,-1%,nt,nt
COc1ccc(OC)c(Nc2nc(-c3sc(NC(=O)C(C)(C)C)nc3C)cs2)c1,3.3µM*,12%,9.3µM*,-2%
O=C(NCc1ccco1)C12CN(Cc3ccccc3)CC1C(c1cccc([N+](=O)[O-])c1)=NO2 (stereo not drawn),?,5%,?,-11%
Cn1c(=O)c2c(nc(CN3CCN(c4ccccc4)CC3)n2Cc2ccccc2Cl)n(C)c1=O,?,?,6.6µM*,-13%
Cc1ccc(NC(=O)Nc2ccc(F)c(Cl)c2)cc1,-6%,-41%,-72%,-2%
NCCCC(N)CC(=O)NCC1NC(=O)C(CO)NC(=O)C(N)CNC(=O)C(C2CCN=C(N)N2)NC(=O)/C(=C/NC(N)=O)NC1=O (stereo not drawn),-20%,nt,1%,nt
O=C(CSc1ccc2c(c1)OCCO2)N1CCN(c2ccccc2O)CC1,7.4µM*,nt,?,1%
O=C1CSC(c2ccccc2)N1Cc1ccccc1 (stereo not drawn),?,1%,-8%,11%
Cc1ccccc1NC(=O)CN(C)S(=O)(=O)c1ccc2c(c1)n(C)c(=O)c(=O)n2C,10µM*,11%,?,-1%
Cc1ccc(CNC(=O)C23CN(Cc4ccccc4)CC2C(c2ccc([N+](=O)[O-])cc2)=NO3)o1 (stereo not drawn),?,1%,?,-7%
SMILES,Pf growth 96h,NS1 function inh,Pf growth 48h,SARS PLP yeast
Cc1cccc(N(Cc2ccccc2)C(=O)C2CCN(C(=O)c3ccccc3C)CC2)c1,10µM*,nt,12µM*,-9%
CCC(Cc1ccccc1)NC(=O)CN(C)S(=O)(=O)c1ccc2c(c1)c(=O)n(C)c(=O)n2C (stereo not drawn),7.4µM*,3%,nt,-5%
COc1ccc(C(=O)N/N=C/c2sc(N3CCOCC3)nc2-c2ccccc2)cc1OC,?,-6%,?,-1%
COc1cc(/C=N\Nc2nncn2N)ccc1OC(C)=O,0.93µM*,-1%,38%,21%
COc1cccc(N=Cc2c(O)c3ccccc3oc2=O)c1,?,14%,39%,0%
Cc1ccccc1NC(=O)N1CCN(S(=O)(=O)c2ccccc2)CC1,?,2%,-2%,-1%
Cc1ccccc1Sc1ncnc2onc(C)c12,8.3µM*,0%,nt,-6%
CCCc1cc(=O)oc2cc(C)cc(OC(C)C(=O)NCc3ccccn3)c12 (stereo not drawn),2.3µM*,-18%,2.6µM*,4%
C[C@@H](C(=O)O)/C(=C/c1ccc2c(c1)OCO2)C(=O)O,nt,-9%,nt,nt
CCN(CC)P1(=O)OC(c2cc(OC)c(OC)c(OC)c2)=Nc2c1c(C)nn2-c1ccccc1 (stereo not drawn),nt,-38%,10µM*,-16%
CCN1CCN(C(=O)C2CCCN(c3ncnc4c3nc3n4CCCCC3)C2)CC1 (stereo not drawn),10µM*,21%,?,3%
CCN(CC)CCOc1c(Br)ccc2c1sc1nc3n(c(=O)c12)CCC3,13µM*,-31%,?,0%
CCCCS(=O)CC(CS(=O)CCCC)OC(=O)c1ccccc1 (stereo not drawn),6.6µM*,-3%,3%,2%
O=C(Cn1c(=O)oc2ccccc21)Nc1ccccc1Cl,?,-9%,77%,3%
Cc1c(S(=O)(=O)N2CCCCC2)c(=O)n(C)c(=O)n1C,-5%,nt,6%,-1%
Cc1ccc(S(=O)(=O)Nc2ccccc2CNc2ccc(Br)cn2)cc1,10%,2%,12µM*,-18%
CCOC(=O)c1cnc(-n2nc(C)cc2C)nc1NC1CCCCC1,-1%,-252%,1.7µM*,-33%
CC(Oc1ccc(F)cc1)C(=O)Nc1ccccc1C(=O)N1CCCCC1 (stereo not drawn),-20%,nt,-7%,0%
c1ccc2c(c1)ncn2CCCCOc1ccc2c(c1)CCC2,5.9µM*,-170%,nt,-10%
CCCCOCC(O)CN1CCN(C(C)=O)CC1 (stereo not drawn),8.3µM*,4%,23%,-3%
COc1cccc(N2CCN(C(=O)C3CCCN(c4ncnc5c4nc4n5CCCCC4)C3)CC2)c1 (stereo not drawn),10µM*,-24%,?,-23%
C=CCOc1cccc(C2C(C(=O)c3ccc(C)o3)=C(O)C(=O)N2CCN(C)C)c1 (stereo not drawn),3.7µM*,-2%,-13%,1%
Cc1cccc(/C(N)=N/OC(=O)N2CCOCC2)c1,2.6µM*,-2%,?,-19%
CCCC(=O)N(Cc1cc(=O)[nH]c2ccccc12)c1ccccc1C,?,-1%,?,1%
Cc1ccc(C)c(C(=O)COC(=O)C2CCN(c3ccc(C(F)(F)F)cn3)CC2)c1,1%,nt,?,1%

# Source: PubChem (National Center for Advancing Translational Sciences (NCATS))
